Measurements from PubChem BioAssay.
Active and inactive are the calls of the source.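 Rule for the calls, unless noted: active = compounds whose cell count with miR-34 switched on is under 0.7 times the count with it off; inactive = the rest.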

Legend:
[1] = compounds altering viability of human ES cells (AID 493140; call rule not given here;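 note: cells exposed to compounds for four days before counting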); details: human embryonic stem cell survival screen; stronger effect = higher value
[2] = P. berghei load reduction in hepatocytes – cell-based, HepG2, luciferase luminescence, HepG2 viability, primary screen (AID 624349; in the data active = parasite load remaining mostly below about 12%, no sharp cut-off; inactive = mostly above about 10%;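 note: 100% = mean of DMSO negative control wells on the same plate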); details: P. berghei liver stage in HepG2, luciferase luminescence, concentration not given here; parasite load remaining: stronger effect = lower value; viability: measured here: HepG2 viability without parasites
[3] = viability loss with induced miR-34 in A549 – imaging, A549 dox-inducible miR-34, nuclei and caspase counts, primary screen (AID 1347080); details: A549 miR-34 inducible, Hoechst nuclei count, 48 h
[4] = MELAS cybrid and Rieske KO viability enhancers – cell-based, MELAS cybrids, Rieske KO mouse fibroblasts, CellTiter-Glo, primary screen (AID 1508586;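 active = mean z-score across replicates of 1.96 or higher in either the MELAS or the Rieske mutant cell line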;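 note: z relative to plate mean and SD of compound and empty wells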); details: low glucose
[5] = galactose survival enhancers in mitochondrial complex I cybrids – cell-based, galactose medium, ATP luminescence, primary screen (AID 1645843;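 active = z-score of at least 1.8 in each of two replicates, scored against plate mean and spread of sample wells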;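 note: positive z means more ATP and so rescue of galactose-driven cybrid death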); details: complex I mutant cybrid cells, 72 h, stronger effect = higher value
[6] = stronger effect = lower value, cell number ratio, induced over uninduced
[7] = measured here: relative caspase fold change +Dox/-Dox
[8] = measured here: total cells with miR-34 induction, stronger effect = lower value
[9] = measured here: total cells without miR-34 induction
[10] = MELAS cybrid survival, CellTiter-Glo 48 h, stronger effect = higher value
[11] = Rieske KO mouse fibroblast survival, CellTiter-Glo 72 h

SMILES	survival [1]	parasite load remaining [2]	viability [2] [%]	fold change [3, 6]	fold change [3, 7]	cell count [3, 8]	cell count [3, 9]	z-score [4, 10]	z-score [4, 11]	z-score [5]
C[C@H](C(=O)O)c1cccc(C(=O)c2ccccc2)c1	115 (inactive)	42.4% (inactive)	93	0.744 (inactive)	1.59	7940	10700	-0.319 (inactive)	-0.518	0.4 (inactive)
CO/N=C(\C(=O)N[C@@H]1C(=O)N2C(C(=O)[O-])=C(C[N+]3(C)CCCC3)CS[C@H]12)c1csc(N)n1		37.1% (inactive)	100	0.872 (inactive)	1.15	9480	10900	-0.344 (inactive)	0.0422	0.485 (inactive)
CC[C@H]1OC(=O)[C@H](C)[C@@H](O[C@H]2C[C@@](C)(OC)[C@@H](O)[C@H](C)O2)[C@H](C)[C@@H](O[C@@H]2O[C@H](C)C[C@H](N(C)C)[C@H]2O)[C@](C)(O)C[C@@H](C)/C(=N/OCOCCOC)[C@H](C)[C@@H](O)[C@]1(C)O		72.6% (inactive)	69.5	0.917 (inactive)	1.04	9160	9990	-0.295 (inactive)	-0.333	0.145 (inactive)
C[N+](C)(C)[C@@H](Cc1c[nH]c(=S)[nH]1)C(=O)[O-]		52.4% (inactive)	234	0.872 (inactive)	1.27	9810	11300	-0.462 (inactive)	-0.623	0.805 (inactive)
COC(=O)c1ccccc1O		53.2% (inactive)	98	0.851 (inactive)	1.32	10100	11800	-0.407 (inactive)	-0.367	0.47 (inactive)
